In the supplement of paper PMC6555819:

Key:
Assay in all cases: PBM binding z-score (relative to random genomic background probes); higher = stronger binding; sequences stand for … in GC…GCGATTGACAGCGTAGAATGAAGG
[1] = tested on: PPARg:RXRa DBDmut IVT, anti-RXR (DBD mutation: RXRa K156A/R161A, NR concentration 270 nM, RXRa partner concentration 90 nM)
Procedure, shortened: (§1)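 Antibodies against each partner of ligand-free nuclear receptor dimers (one per run) detected binding on custom Agilent 4×180K protein-binding microarrays after 1 h incubation. The double-stranded probes had 34-nt variable regions carrying direct-repeat seeds, single-nucleotide variants, half-site ablations and random human genomic background sequences. Binding z-scores, from regression-normalized fluorescence, use the random background probes as reference.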

[2] = tested on: PPARg:RXRa IVT, anti-PPARg (NR concentration 270 nM, RXRa partner concentration 90 nM)
Procedure, shortened: as §1

[3] = tested on: PPARg DBDmut:RXRa IVT, anti-PPARg (DBD mutation: PPARg1 K132A/R137A, NR concentration 270 nM, RXRa partner concentration 90 nM)
Procedure, shortened: as §1

[4] = tested on: PPARg DBDmut IVT, anti-PPARg (DBD mutation: PPARg1 K132A/R137A, NR concentration 270 nM)
Procedure, shortened: as §1

[5] = tested on: PPARg homodimer (NR concentration 180 nM)
Procedure, shortened: as §1

[6] = tested on: PXR:RXRa (NR concentration 270 nM, RXRa partner concentration 90 nM)
Procedure, shortened: as §1

[7] = tested on: PXR homodimer (NR concentration 270 nM)
Procedure, shortened: as §1

[8] = tested on: RARa:RXR (NR concentration 270 nM, RXRa partner concentration 90 nM)
Procedure, shortened: as §1

[9] = tested on: RARa homodimer (NR concentration 270 nM)
Procedure, shortened: as §1

[10] = tested on: RARb:RXRa (NR concentration 270 nM, RXRa partner concentration 90 nM)
Procedure, shortened: as §1

[11] = tested on: RARb homodimer (NR concentration 270 nM)
Procedure, shortened: as §1

[12] = tested on: RARg:RXRa (NR concentration 270 nM, RXRa partner concentration 90 nM)
Procedure, shortened: as §1

[13] = tested on: RARg homodimer (NR concentration 270 nM)
Procedure, shortened: as §1

[14] = tested on: RXRa DBDmut IVT, anti-RXR (DBD mutation: RXRa K156A/R161A, NR concentration 90 nM)
Procedure, shortened: as §1

[15] = tested on: RXRa homodimer (NR concentration 180 nM)
Procedure, shortened: as §1

[16] = tested on: THRa:RXRa (NR concentration 90 nM, RXRa partner concentration 90 nM)
Procedure, shortened: as §1

[17] = tested on: THRa homodimer (NR concentration 90 nM)
Procedure, shortened: as §1

[18] = tested on: VDR homodimer (NR concentration 270 nM)
Procedure, shortened: as §1

## AGTATGAGGTTATACGTAGATCAGGGAAGAAAGT
[1]
  PBM binding z-score: 1.1
[2]
  PBM binding z-score: 0.98
[3]
  PBM binding z-score: 0.752
[4]
  PBM binding z-score: 0.274
[5]
  PBM binding z-score: 0.842
[6]
  PBM binding z-score: 1.25
[7]
  PBM binding z-score: 0.582
[8]
  PBM binding z-score: 1.66
[9]
  PBM binding z-score: 0.209
[10]
  PBM binding z-score: 1.58
[11]
  PBM binding z-score: 0.828
[12]
  PBM binding z-score: 1.81
[13]
  PBM binding z-score: 1.26
[14]
  PBM binding z-score: 1.67
[15]
  PBM binding z-score: 2.18
[16]
  PBM binding z-score: 2.4
[17]
  PBM binding z-score: 0.869
[18]
  PBM binding z-score: 0.823

## CGAACTCGGTCATTGACAGGACAGTGAATAGTAA
[1]
  PBM binding z-score: 2.98
[2]
  PBM binding z-score: 2.26
[3]
  PBM binding z-score: -0.213
[4]
  PBM binding z-score: -0.299
[5]
  PBM binding z-score: 0.0566
[6]
  PBM binding z-score: 0.137
[7]
  PBM binding z-score: -0.233
[8]
  PBM binding z-score: 0.436
[9]
  PBM binding z-score: -0.219
[10]
  PBM binding z-score: 2.14
[11]
  PBM binding z-score: 1.42
[12]
  PBM binding z-score: 2.12
[13]
  PBM binding z-score: 2.49
[14]
  PBM binding z-score: 0.678
[15]
  PBM binding z-score: 0.736
[16]
  PBM binding z-score: 0.661
[17]
  PBM binding z-score: -0.331
[18]
  PBM binding z-score: 0.676

## AGAATGAGGTTATCAAAGATCAGGGAAACGCTTG
[1]
  PBM binding z-score: 2.98
[2]
  PBM binding z-score: 2.51
[3]
  PBM binding z-score: 1.56
[4]
  PBM binding z-score: 0.266
[5]
  PBM binding z-score: 0.544
[6]
  PBM binding z-score: 1.25
[7]
  PBM binding z-score: 0.0151
[8]
  PBM binding z-score: 1.6
[9]
  PBM binding z-score: 0.154
[10]
  PBM binding z-score: 1.33
[11]
  PBM binding z-score: 0.294
[12]
  PBM binding z-score: 1.47
[13]
  PBM binding z-score: 1.24
[14]
  PBM binding z-score: 1.49
[15]
  PBM binding z-score: 2.28
[16]
  PBM binding z-score: 2.58
[17]
  PBM binding z-score: 0.571
[18]
  PBM binding z-score: 0.495

## TCTGCTAGGTCAACGATGGTCAGCAAATCTGCTA
[1]
  PBM binding z-score: 3.85
[2]
  PBM binding z-score: 4.18
[3]
  PBM binding z-score: 0.827
[4]
  PBM binding z-score: 0.166
[5]
  PBM binding z-score: 0.381
[6]
  PBM binding z-score: 1.47
[7]
  PBM binding z-score: -0.599
[8]
  PBM binding z-score: 2.12
[9]
  PBM binding z-score: -0.686
[10]
  PBM binding z-score: 4.26
[11]
  PBM binding z-score: 3.35
[12]
  PBM binding z-score: 3.94
[13]
  PBM binding z-score: 5.26
[14]
  PBM binding z-score: 0.984
[15]
  PBM binding z-score: 2.45
[16]
  PBM binding z-score: 3.17
[17]
  PBM binding z-score: 0.756
[18]
  PBM binding z-score: -0.402

## GCTTGTAGATCAAGGTTAGGAAAGACTAAGCTAA
[1]
  PBM binding z-score: 1.45
[2]
  PBM binding z-score: 0.637
[3]
  PBM binding z-score: -0.619
[4]
  PBM binding z-score: 0.0428
[5]
  PBM binding z-score: -0.189
[6]
  PBM binding z-score: -0.276
[7]
  PBM binding z-score: -0.422
[8]
  PBM binding z-score: -0.0199
[9]
  PBM binding z-score: -0.3
[10]
  PBM binding z-score: 0.336
[11]
  PBM binding z-score: -0.185
[12]
  PBM binding z-score: -0.139
[13]
  PBM binding z-score: -0.0948
[14]
  PBM binding z-score: -0.199
[15]
  PBM binding z-score: 0.0572
[16]
  PBM binding z-score: 0.576
[17]
  PBM binding z-score: -0.327
[18]
  PBM binding z-score: -0.0771

## TCTATTAGTGGATTAGGGCAACCGAAACAGCGGA
[1]
  PBM binding z-score: 2.45
[2]
  PBM binding z-score: 2.24
[3]
  PBM binding z-score: 0.96
[4]
  PBM binding z-score: 1.11
[5]
  PBM binding z-score: 1.27
[6]
  PBM binding z-score: 0.235
[7]
  PBM binding z-score: 0.482
[8]
  PBM binding z-score: 0.458
[9]
  PBM binding z-score: 1.39
[10]
  PBM binding z-score: 0.682
[11]
  PBM binding z-score: 0.492
[12]
  PBM binding z-score: 0.384
[13]
  PBM binding z-score: 0.643
[14]
  PBM binding z-score: 1.06
[15]
  PBM binding z-score: 0.49
[16]
  PBM binding z-score: 0.449
[17]
  PBM binding z-score: 0.4
[18]
  PBM binding z-score: 0.393

## GGAACGAGGGCAAGTTGATAGCTGAGTTTGATGG
[1]
  PBM binding z-score: 3.45
[2]
  PBM binding z-score: 2.67
[3]
  PBM binding z-score: 0.246
[4]
  PBM binding z-score: -0.342
[5]
  PBM binding z-score: 0.0769
[6]
  PBM binding z-score: 0.535
[7]
  PBM binding z-score: 0.363
[8]
  PBM binding z-score: 0.267
[9]
  PBM binding z-score: -0.269
[10]
  PBM binding z-score: 2.57
[11]
  PBM binding z-score: 1.5
[12]
  PBM binding z-score: 1.45
[13]
  PBM binding z-score: 2.07
[14]
  PBM binding z-score: 2.58
[15]
  PBM binding z-score: 0.669
[16]
  PBM binding z-score: 1.09
[17]
  PBM binding z-score: 0.0146
[18]
  PBM binding z-score: 1.84

## CCTACTGGGCCATTCAGAGGTCATTGCTCATATG
[1]
  PBM binding z-score: 4.61
[2]
  PBM binding z-score: 4.29
[3]
  PBM binding z-score: -0.1
[4]
  PBM binding z-score: -0.505
[5]
  PBM binding z-score: 1.87
[6]
  PBM binding z-score: 4.7
[7]
  PBM binding z-score: 2.5
[8]
  PBM binding z-score: 4.24
[9]
  PBM binding z-score: 0.689
[10]
  PBM binding z-score: 3.01
[11]
  PBM binding z-score: 3.78
[12]
  PBM binding z-score: 4.44
[13]
  PBM binding z-score: 3.16
[14]
  PBM binding z-score: 0.998
[15]
  PBM binding z-score: 3.47
[16]
  PBM binding z-score: 3.03
[17]
  PBM binding z-score: 1.28
[18]
  PBM binding z-score: 3.65
